Assay results: PubChem BioAssay (NCATS)
Several values for one entry are separate records, joined by “and”; a condition that tells them apart may be missing. Equal values may be shown once. Records with an inconclusive call do not appear. The source holds several records for some structures; these can differ, active in one and inactive in another. Activity calls are given as the source filed them. Unless noted, the call rests on the fitted dose curve.

Key:
[1] = Cell Viability - Mesenchymal (AID 546; active means well fitted curve in the direction sought with a large enough effect; an effect the other way counts as inactive or inconclusive;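 further: cells exposed to compound for 40 hours before reading; 0% = DMSO only and -100% = 100 µM tamoxifen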); conditions: mesenchymal cells viability, qHTS; series mostly up to 91.7 µM
Outline: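 AC50 values reflect the drop in intracellular ATP in a human kidney mesenchymal line derived from normal glomeruli. Treatment lasts 40 hr at 37 °C in complete medium, and the signal comes from CellTiter-Glo luminescence.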

[2] = molecular target: Bile acid receptor (Homo sapiens) (UniProt Q96RI1); test: qHTS assay for small molecule antagonists of farnesoid X receptor signaling (AID 588526); conditions: HEK293T FXR-UAS-bla, beta-lactamase ratio, antagonist mode; series mostly up to 76.7 µM; further: potency means the concentration at half of the fitted maximal effect
Sequence of Bile acid receptor (Homo sapiens) (Q96RI1 whole entry, looked up): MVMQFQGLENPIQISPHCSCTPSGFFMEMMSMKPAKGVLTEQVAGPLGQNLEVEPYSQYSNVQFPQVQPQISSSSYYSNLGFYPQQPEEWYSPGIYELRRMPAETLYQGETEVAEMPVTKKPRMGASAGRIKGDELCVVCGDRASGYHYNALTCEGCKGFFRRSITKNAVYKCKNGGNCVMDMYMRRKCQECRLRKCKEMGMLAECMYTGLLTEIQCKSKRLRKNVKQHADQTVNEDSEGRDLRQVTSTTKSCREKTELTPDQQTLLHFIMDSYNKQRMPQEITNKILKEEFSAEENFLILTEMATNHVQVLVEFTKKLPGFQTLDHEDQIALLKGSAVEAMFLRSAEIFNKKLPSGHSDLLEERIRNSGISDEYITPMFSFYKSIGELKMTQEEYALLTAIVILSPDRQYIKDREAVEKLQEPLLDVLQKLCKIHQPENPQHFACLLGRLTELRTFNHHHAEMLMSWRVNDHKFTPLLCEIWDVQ
Outline: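 Beta-lactamase reporter antagonist mode: HEK293T FXR-UAS-bla cells, titrated compound, CDCA stimulation, 16 h 37 C, CCF4 dye 2 h RT. Data normalized to CDCA 50 uM and DMSO; Hill-fit IC50.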

[3] = molecular target: Glucocorticoid receptor (Homo sapiens) (UniProt P04150); test: qHTS assay for small molecule agonists of glucocorticoid receptor signaling (AID 588532; active means well fitted curve in the direction sought with a large enough effect in the signal ratio, with a control signal flat; the % refers to the signal ratio;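 further: 100% = dexamethasone at 0.1 µM and 0% = DMSO only wells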); conditions: HeLa MMTV-bla, beta-lactamase ratio, agonist, 18 h; stronger effect = higher value; percent of dexamethasone control, DMSO zero
Sequence of Glucocorticoid receptor (Homo sapiens) (P04150 whole entry, looked up): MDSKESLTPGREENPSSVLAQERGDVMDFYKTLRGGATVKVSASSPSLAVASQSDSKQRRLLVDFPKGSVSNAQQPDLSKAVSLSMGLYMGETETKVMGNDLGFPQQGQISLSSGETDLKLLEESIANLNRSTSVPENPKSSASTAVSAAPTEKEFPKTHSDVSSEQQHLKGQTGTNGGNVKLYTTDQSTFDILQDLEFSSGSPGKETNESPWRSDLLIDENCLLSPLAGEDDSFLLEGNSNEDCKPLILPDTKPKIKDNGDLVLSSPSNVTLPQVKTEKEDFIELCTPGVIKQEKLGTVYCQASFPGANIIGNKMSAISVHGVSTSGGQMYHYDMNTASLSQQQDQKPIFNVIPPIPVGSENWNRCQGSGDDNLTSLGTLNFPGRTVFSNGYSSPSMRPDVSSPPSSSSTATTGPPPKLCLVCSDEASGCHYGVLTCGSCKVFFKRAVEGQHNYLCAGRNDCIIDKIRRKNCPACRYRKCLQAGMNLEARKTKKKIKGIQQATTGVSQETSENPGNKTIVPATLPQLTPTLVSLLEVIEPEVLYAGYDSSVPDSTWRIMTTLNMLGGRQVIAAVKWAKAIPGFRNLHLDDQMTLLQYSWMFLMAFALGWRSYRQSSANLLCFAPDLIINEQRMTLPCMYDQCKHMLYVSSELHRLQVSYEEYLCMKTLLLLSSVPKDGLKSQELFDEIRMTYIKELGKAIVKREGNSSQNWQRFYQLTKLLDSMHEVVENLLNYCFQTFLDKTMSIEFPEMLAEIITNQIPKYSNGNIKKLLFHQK
Outline: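 Using MMTV-bla HeLa cells in medium with 1% stripped FBS and 25 mM HEPES, compounds were titrated and incubated overnight-length (18 h). Beta-lactamase cleavage of CCF4 was quantified by dual-emission fluorescence.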

[4] = molecular target: Glucocorticoid receptor (Homo sapiens) (UniProt P04150); test: qHTS assay for small molecule antagonists of glucocorticoid receptor signaling (AID 588533; active means well fitted inhibition curve with a large enough effect in the signal ratio, with a control signal flat, not every such curve was filed as active; the % refers to the signal ratio;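 further: cells stimulated with 2 nM dexamethasone as agonist; potency means the concentration at half of the fitted maximal effect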); conditions: HeLa MMTV-bla, GRE beta-lactamase ratio, antagonist mode, 18 h; series mostly up to 76.8 µM
Outline: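 Antagonist-mode qHTS: compound titrations added to GRE-bla HeLa cells, then dexamethasone 2 nM final; 18 h, 37 C. CCF4 FRET fluorescence normalized to dexamethasone and DMSO; IC50 from Hill fit.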

[5] = qHTS assay for small molecule antagonists of peroxisome proliferator-activated receptor delta signaling (AID 588535; active means well fitted inhibition curve with a large enough effect in the signal ratio, with a control signal flat, not every such curve was filed as active; the % refers to the signal ratio;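 on max response: cells co-treated with a PPAR-delta agonist as stimulator during compound exposure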); conditions: HEK293T PPARd-UAS-bla, beta-lactamase FRET ratio, 18 h; 460 nm channel
Outline: (§1)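 Cell-based beta-lactamase assay in antagonist mode: 4000 HEK293T PPAR-delta-UAS-bla cells per well, 5 hr preincubation then 18 hr compound incubation at 37 C. IC50 obtained by Hill equation fitting.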

[6] = molecular target: Peroxisome proliferator-activated receptor delta (Homo sapiens) (UniProt Q03181); test: as above; conditions: HEK293T PPARd-UAS-bla, beta-lactamase FRET ratio, 18 h; series mostly up to 76.7 µM
Sequence of Peroxisome proliferator-activated receptor delta (Homo sapiens) (Q03181 whole entry, looked up): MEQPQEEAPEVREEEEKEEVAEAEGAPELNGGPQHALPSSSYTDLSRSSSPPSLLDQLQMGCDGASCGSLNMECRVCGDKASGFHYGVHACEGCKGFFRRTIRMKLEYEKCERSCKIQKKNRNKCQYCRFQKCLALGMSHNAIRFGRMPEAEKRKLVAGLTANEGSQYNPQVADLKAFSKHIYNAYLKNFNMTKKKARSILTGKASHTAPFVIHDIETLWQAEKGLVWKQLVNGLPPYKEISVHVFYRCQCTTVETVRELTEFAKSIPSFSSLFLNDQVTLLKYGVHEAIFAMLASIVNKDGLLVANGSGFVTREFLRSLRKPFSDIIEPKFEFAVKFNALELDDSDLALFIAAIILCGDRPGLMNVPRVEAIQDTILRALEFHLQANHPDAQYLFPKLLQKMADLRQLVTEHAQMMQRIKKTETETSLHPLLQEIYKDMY
Outline: as §1

[7] = molecular target: Vitamin D3 receptor (Homo sapiens) (UniProt P11473); test: qHTS assay for small molecule antagonists of vitamin D receptor signaling (AID 588541); conditions: HEK293T VDR-UAS-bla, beta-lactamase ratio, antagonist mode; series mostly up to 76.7 µM;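 further: receptor activated by calcitriol during compound treatment; on the % scale 0 is the no-effect control and ±100 the full control effect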
Sequence of Vitamin D3 receptor (Homo sapiens) (P11473 whole entry, looked up): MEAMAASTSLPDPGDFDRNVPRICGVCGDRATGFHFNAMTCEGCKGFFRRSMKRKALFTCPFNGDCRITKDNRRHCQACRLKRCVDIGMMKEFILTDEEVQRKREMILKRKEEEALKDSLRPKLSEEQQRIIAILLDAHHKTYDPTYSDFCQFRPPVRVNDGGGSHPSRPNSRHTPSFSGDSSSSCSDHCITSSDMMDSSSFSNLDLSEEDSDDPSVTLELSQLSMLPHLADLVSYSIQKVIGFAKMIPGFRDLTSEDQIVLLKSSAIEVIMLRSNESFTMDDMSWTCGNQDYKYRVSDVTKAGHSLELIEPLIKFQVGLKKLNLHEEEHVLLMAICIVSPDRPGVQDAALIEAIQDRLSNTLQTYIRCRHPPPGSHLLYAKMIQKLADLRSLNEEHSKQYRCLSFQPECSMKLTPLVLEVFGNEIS
Outline: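 Antagonist-mode beta-lactamase reporter assay: HEK293T VDR-UAS-bla cells were exposed to titrated compound alongside 1-alpha,25-dihydroxyvitamin D3 at 3 nM final for 16 h. Values were normalized to the 50 nM agonist control and DMSO basal, with IC50 and efficacy from Hill equation fits.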

[8] = molecular target: Vitamin D3 receptor (Homo sapiens) (UniProt P11473); test: qHTS assay for small molecule agonists of vitamin D receptor signaling (AID 588543); conditions: HEK293T VDR-UAS-bla, beta-lactamase ratio, 16 h; series mostly up to 76.8 µM;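 further: 0% = DMSO basal and 100% = reference agonist control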
Outline: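 Measured: β-lactamase reporter activity (CCF4, 405 nm excitation, 460/530 nm emission) in HEK293T VDR-UAS-bla cells after 16 h compound exposure at 37 °C. Normalization against 50 nM 1α,25-dihydroxyvitamin D3 and DMSO; Hill-fit EC50.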

[9] = qHTS assay for small molecule agonists of retinoid X receptor alpha signaling (AID 588544); conditions: HEK293T RXRa-UAS-bla, beta-lactamase reporter, 18 h; 530 nm emission;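 on activation: 0% = DMSO basal wells and 100% = reference agonist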
[10] = molecular target: Retinoic acid receptor RXR-alpha (Homo sapiens) (UniProt P19793); test: as above; conditions: HEK293T RXRa-UAS-bla, beta-lactamase reporter, 18 h; series mostly up to 76.7 µM
Sequence of Retinoic acid receptor RXR-alpha (Homo sapiens) (P19793 whole entry, looked up): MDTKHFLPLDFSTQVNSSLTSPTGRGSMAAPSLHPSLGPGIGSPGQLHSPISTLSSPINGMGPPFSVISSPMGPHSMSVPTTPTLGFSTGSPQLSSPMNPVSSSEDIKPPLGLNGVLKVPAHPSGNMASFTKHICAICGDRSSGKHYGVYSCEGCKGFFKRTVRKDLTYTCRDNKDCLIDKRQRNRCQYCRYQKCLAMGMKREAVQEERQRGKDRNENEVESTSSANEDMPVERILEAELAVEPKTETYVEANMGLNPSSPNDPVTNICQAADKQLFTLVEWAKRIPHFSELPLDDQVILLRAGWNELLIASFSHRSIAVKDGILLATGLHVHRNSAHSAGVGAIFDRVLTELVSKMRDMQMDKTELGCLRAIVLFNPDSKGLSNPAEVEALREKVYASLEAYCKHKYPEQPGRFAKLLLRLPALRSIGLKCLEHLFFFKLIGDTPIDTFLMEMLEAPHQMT

[11] = molecular target: Thyroid hormone receptor beta (Homo sapiens) (UniProt P10828); test: qHTS assay for small molecule agonists of thyroid hormone receptor beta signaling (AID 588545); conditions: TR-UAS-bla GripTite HEK 293, beta-lactamase ratio, agonist mode, 18 h, percent of T3 response, DMSO as zero; series mostly up to 76.7 µM;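 further: 0% = DMSO only and 100% = 10 nM T3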
Sequence of Thyroid hormone receptor beta (Homo sapiens) (P10828 whole entry, looked up): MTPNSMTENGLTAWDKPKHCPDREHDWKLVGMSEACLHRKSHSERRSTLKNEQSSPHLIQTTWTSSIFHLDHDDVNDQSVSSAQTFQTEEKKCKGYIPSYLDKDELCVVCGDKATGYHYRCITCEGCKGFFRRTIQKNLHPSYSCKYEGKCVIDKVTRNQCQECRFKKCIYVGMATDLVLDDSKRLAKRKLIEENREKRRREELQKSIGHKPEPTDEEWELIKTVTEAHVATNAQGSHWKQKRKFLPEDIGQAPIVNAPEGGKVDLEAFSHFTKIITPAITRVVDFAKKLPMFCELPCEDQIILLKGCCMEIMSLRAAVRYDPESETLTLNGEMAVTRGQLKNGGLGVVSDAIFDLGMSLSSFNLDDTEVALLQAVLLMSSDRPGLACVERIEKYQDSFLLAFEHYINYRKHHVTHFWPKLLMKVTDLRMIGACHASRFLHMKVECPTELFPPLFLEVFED
Outline: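 Stimulation of a TR-driven beta-lactamase reporter was quantified in GripTite HEK 293 cells. Compound series ran for 18 hrs; curves were normalized to T3 and DMSO controls and fitted to yield EC50.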

[12] = molecular target: Voltage-gated inwardly rectifying potassium channel KCNH2 (Homo sapiens) (UniProt Q12809); test: qHTS Assay for Small Molecule Inhibitors of the Human hERG Channel Activity (AID 588834; active means well fitted curve in the direction sought with a large enough effect; an effect the other way counts as inactive or inconclusive;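 further: top concentration of the series differs between compounds; on the % scale 0 is the no-effect control and ±100 the full control effect; lower thallium flux fluorescence means stronger hERG block; nearly all actives have a fitted effect of over 50% in size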); conditions: U2OS BacMam hERG, FluxOR thallium flux fluorescence; series mostly up to 46.1 µM
Outline: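 Blockade is seen as reduced FluxOR thallium-flux fluorescence in U2OS cells expressing hERG from a BacMam construct, in Opti-MEM with 2% FCS. Concentration-response data fitted to the Hill equation for AC50.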

[13] = qHTS assay for small molecule agonists of the antioxidant response element (ARE) signaling pathway (AID 651741; active means well fitted activation curve with a large enough effect in the signal ratio; the % refers to the signal ratio; further: potency means the concentration at half of the fitted maximal effect); conditions: HepG2 ARE-bla reporter, beta-lactamase FRET ratio, 16 h
Outline: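 Seeding 2,000 ARE-bla HepG2 cells per well preceded a 5 h incubation at 37 C/5% CO2 and a 16 h compound exposure at 37 C. Beta-lactamase reporter activity was then quantified by fluorescence after 2 h with LiveBLAzer B/G FRET substrate.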

[14] = qHTS assay for small molecule activators of the p53 signaling pathway (AID 651743; active means well fitted activation curve with a large enough effect in the signal ratio, not every such curve was filed as active; the % refers to the signal ratio; further: potency means the concentration at half of the fitted maximal effect); conditions: HCT-116 p53RE-bla, beta-lactamase FRET ratio, 16 h; activation: stronger effect = higher value
Outline: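 Screen for p53 pathway agonists uses stably transfected p53RE-bla HCT-116 cells, 4,000 per well, treated 16 h at 37 C with compounds in DMSO.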

[15] = qHTS assay for small molecule activators of the nuclear factor-kappa B (NF-kB) signaling pathway (AID 651749; active means well fitted activation curve with a large enough effect in the signal ratio; the % refers to the signal ratio; further: % of control where 0% means no effect); conditions: NF-kB-bla ME-180 cells, beta-lactamase FRET ratio, 16 h; stronger effect = higher value
Outline: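 Stably transfected ME-180 line; NF-kB response element upstream of beta-lactamase. Treatment: compound or DMSO, 16 hr. Detection: fluorescent FRET substrate.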

[16] = qHTS assay for small molecule disruptors of the mitochondrial membrane potential - 1 hr assay (AID 651754); conditions: series mostly up to 92.2 µM; further: potency means the concentration at half of the fitted maximal effect; nearly all actives have a fitted effect of over 35% in size
Outline: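 Steps: seed HepG2 cells and let attach overnight; pin-transfer compound or vehicle; incubate 1 hr at 37C; add Mito-MPS dye for 30 min; read two-channel fluorescence for monomer and aggregate forms.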

[17] = molecular target: Tumor necrosis factor (Homo sapiens) (UniProt P01375); test: qHTS assay to identify small molecules that stimulate Tumor Necrosis Factor-alpha (TNF-alpha) secretion (AID 651757; active means well fitted curve in the direction sought with a large enough effect in the signal ratio; the % refers to the signal ratio; further: 0% is about no effect); conditions: Human cells, HTRF 665/615 ratio; series mostly up to 92.2 µM
Sequence of Tumor necrosis factor (Homo sapiens) (P01375 whole entry, looked up): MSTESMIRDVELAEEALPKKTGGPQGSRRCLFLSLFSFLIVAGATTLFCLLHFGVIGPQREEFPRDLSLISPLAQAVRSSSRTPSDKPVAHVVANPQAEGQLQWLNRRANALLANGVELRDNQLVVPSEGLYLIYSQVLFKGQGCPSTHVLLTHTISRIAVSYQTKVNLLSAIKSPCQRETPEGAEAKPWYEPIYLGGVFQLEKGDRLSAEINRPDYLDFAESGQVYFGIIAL
Outline: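 Secreted TNF-alpha from compound-treated THP-1 cells (17 hrs, 37 C) was quantified with a homogeneous time-resolved fluorescence antibody assay.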

[18] = qHTS assay to identify small molecules that stimulate interleukin-8 (IL-8) secretion (AID 651758; active means well fitted activation curve with a large enough effect in the signal ratio; the % refers to the signal ratio; further: 0% is about no effect); conditions: HTRF ratio (665/615); series mostly up to 92.2 µM
Outline: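 Secreted IL-8 measured by TR-FRET sandwich (cryptate and XL665 antibodies) from THP-1 cells exposed to compound overnight (16 hrs, 37 C).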

[19] = molecular target: Peroxisome proliferator-activated receptor alpha (Homo sapiens) (UniProt Q07869); test: qHTS assay for small molecule agonists of the peroxisome proliferator-activated receptor alpha (PPARalpha) signaling pathway (AID 651778; active means well fitted curve in the direction sought with a large enough effect; an effect the other way counts as inactive or inconclusive; further: % of control where 0% means no effect); conditions: PathHunter PPARalpha complementation, chemiluminescence, 6 h; stronger effect = higher value
Sequence of Peroxisome proliferator-activated receptor alpha (Homo sapiens) (Q07869 whole entry, looked up): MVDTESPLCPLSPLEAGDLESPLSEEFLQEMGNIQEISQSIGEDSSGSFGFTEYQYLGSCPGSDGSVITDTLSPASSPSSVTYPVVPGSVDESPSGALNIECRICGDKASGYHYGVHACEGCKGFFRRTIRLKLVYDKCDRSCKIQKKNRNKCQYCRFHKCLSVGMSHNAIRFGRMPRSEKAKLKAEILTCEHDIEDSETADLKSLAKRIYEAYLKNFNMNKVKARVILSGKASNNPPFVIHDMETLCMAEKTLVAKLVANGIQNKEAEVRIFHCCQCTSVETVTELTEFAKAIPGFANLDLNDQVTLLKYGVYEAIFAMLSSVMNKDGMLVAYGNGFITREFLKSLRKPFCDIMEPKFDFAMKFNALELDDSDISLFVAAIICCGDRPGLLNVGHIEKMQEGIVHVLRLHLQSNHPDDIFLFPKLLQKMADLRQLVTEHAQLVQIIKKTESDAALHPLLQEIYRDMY
Outline: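 Chemiluminescence from complemented enzyme reported PPARalpha activation in cells after 6 hr of compound treatment at 37 C. The detection reagent was incubated for 60 min at room temperature, and compounds were scored as agonists.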

[20] = molecular target: Nuclear receptor subfamily 1 group I member 2 (Rattus norvegicus) (UniProt Q9R1A7); test: qHTS assay for small molecule activators of the rat pregnane X receptor (rPXR) signaling pathway (AID 651751; call rule not given here; further: 0% is about no effect); conditions: rPXR reporter cells, luciferase (One-Glo), 24 h
Sequence of Nuclear receptor subfamily 1 group I member 2 (Rattus norvegicus) (Q9R1A7 whole entry, looked up): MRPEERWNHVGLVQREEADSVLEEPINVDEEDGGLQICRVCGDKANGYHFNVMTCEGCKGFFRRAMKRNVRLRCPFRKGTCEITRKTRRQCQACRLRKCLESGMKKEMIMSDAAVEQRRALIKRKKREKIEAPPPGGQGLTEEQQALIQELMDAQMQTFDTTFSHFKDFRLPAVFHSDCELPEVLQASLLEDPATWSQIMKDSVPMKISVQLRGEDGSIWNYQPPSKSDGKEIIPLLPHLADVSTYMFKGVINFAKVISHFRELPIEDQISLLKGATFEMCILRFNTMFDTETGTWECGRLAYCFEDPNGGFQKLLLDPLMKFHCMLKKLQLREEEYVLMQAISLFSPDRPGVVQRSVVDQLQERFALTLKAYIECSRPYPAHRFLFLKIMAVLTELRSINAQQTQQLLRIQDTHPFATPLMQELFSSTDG

SMILES: CC(C)(c1cc(Br)c(O)c(Br)c1)c1cc(Br)c(O)c(Br)c1
- outcome [1]: inactive
- Potency [2]: 28.2 µM (active) and inactive
- activation [3]: -10.8% (inactive) and 25.4% (inactive) and -11.2% (inactive)
- Potency [4]: 44.7 µM (active)
- max response [5]: -3.55% and -29% and 5.87%
- outcome [6]: inactive
- outcome [7]: inactive
- outcome [8]: inactive
- max response [9]: 4.03% and -9.48% and 2.35%
- outcome [10]: inactive
- outcome [11]: inactive
- Potency [12]: inactive
- Potency [13]: 29.8 µM (active) and 23.7 µM (active) and 48.6 µM (active)
- Potency [14]: 28.2 µM (active)
- activation [15]: 2.39% (inactive) and 3.54% (inactive) and 2.16% (inactive)
- Potency [16]: 18.8 µM (active)
- Potency [17]: inactive
- outcome [18]: inactive
- max response [19]: -7.23% (inactive) and -3.95% (inactive) and -1.86% (inactive)
- max response [20]: 4.59% (inactive) and 7.9% (inactive) and 1.02% (inactive)
